From PubChem BioAssay (NCI) come the findings set out here.

Compounds without any hit were thinned out: in the full panel of roughly 83,000, 20% have a hit.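 Compound tested at a single concentration for 48 hours in 96-well plates; a percent growth value below 10 was scored as active.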 Values without a mark were called inactive. Active and inactive are the calls of the source.

The assay relates to OVCAR-4 ovarian. Description: NCI-60 one-dose screen, 48 h (100 = growth as untreated, 0 = no growth, -100 = all killed). Particulars: 10 µM.
In the case of `Nc1nc(-c2ccccc2)cc(-c2cc3ccccc3nc2Cl)n1`, the growth is 96%. `O=C(Cn1cc(CSc2nnc3oc4ccccc4n23)nn1)Nc1ccc(Br)cc1`: the growth was 87%. As to `O=c1oc2ccc(-c3ccc(F)cc3F)cc2c(=O)n1-c1ccc(F)c(Cl)c1`, the growth was 10.5%. As for `CN1CCN(c2ccc(Nc3nc(NCCCNC(=O)c4ccc(F)cc4)c4sccc4n3)cc2)CC1`, the growth was 80.1%. The same measure for `CO[C@@H]1CSS[C@H]1Cn1nc(-c2ccc(Oc3ccccc3)cc2)c2c(N)ncnc21`: 67.3%; for `CC(=O)Nc1ccc(-n2cnc3cc(-c4ccc(O)cc4)ccc32)cc1C`: 70.2%; for `COC(=O)CC1CC1C1Cc2c(nc(N(C)S(C)(=O)=O)nc2C(C)C)-c2ccc(F)cc21` (stereo not given): 82.3%. The same measure for `CC(=O)Nc1nc(-c2ccc(N3CCN(C)CC3)c(NS(=O)(=O)c3ccc(C(F)(F)F)cc3)c2)cs1`: 43.3%; for `Cc1ccc(-c2ccc(SCC(=O)Nc3ccc(Cl)c(C(F)(F)F)c3)nn2)cc1`: 62.4%; for `c1ccc(C(=C(c2ccc(OCCN3CCCCC3)cc2)c2ccc(OCCN3CCCCC3)cc2)C2CCCC2)cc1`: 1.48% (active).

Turning to `O=C(O)CCCCCCCCCCN1C(=O)/C(=C/c2cnc(-c3ccccc3)s2)SC1=S`, the growth is 96.1%. The same measure for `CCN(CC)CCOc1ccc(C(=C(C)c2ccccc2)c2ccc(OCCN(CC)CC)cc2)cc1`: 13.6%. Consider `Cc1ccc(C(=O)Nc2ccc(-n3c(C)nc4c(cnn4-c4ccccc4)c3=O)cc2)cc1`, for which the growth was 49.8%. With `COc1ccc2[nH]c(O)c(N=NC(=O)COc3ccc(NC(=O)Nc4ccc(Cl)c(Cl)c4)cc3)c2c1` the figure was -92.7% (active); with `O=C1NC(=NC23CC4CC(CC(C4)C2)C3)N/C1=C\c1ccc2ncccc2n1`, -24.7% (active).

With `COC(=O)C(Cc1ccc(O)c(O)c1)NC(=O)C(CSC/C=C(\C)CCCC(C)CCCC(C)CCCC(C)C)NC(C)=O` (stereo not given), the growth is 19.7%. With `O=C(Nc1ccncc1)c1ccc(-n2c(=O)[nH]c3ccccc3c2=O)cc1` the figure was 93.3%; with `CCCCCc1ccc(S(=O)(=O)N(C(C)=O)c2cc(-c3csc(N(C)C(C)=O)n3)ccc2N2CCN(C)CC2)cc1`, 62%; with `COc1ccc(-c2ccc(/C=N/NC(=O)c3[nH]c4ccc(Br)cc4c3-c3ccccc3)s2)cc1`, 79.6%. With `CC(C)CCSc1nc(NC2CC2)c(C#N)c(-c2ccc(C(C)C)cc2)n1` the figure was 112%.

With `O=C(Nc1nc2ccc([N+](=O)[O-])cc2s1)Nc1ccccc1I`, the growth was 14.4%. The same measure for `Cc1ccc(CSc2nc(Cl)c(C#N)c(-c3ccc(F)cc3)n2)cc1`: 81.6%. With `CCN1CCN(c2ccc(NC(=O)Nc3ccc(-c4cc(C(=O)NC)c5ncccc5n4)cc3)cc2C(F)(F)F)CC1`, the growth is -100% (active). With `COc1ccccc1NCc1ccc(CO)n1-c1ccc(C)cc1` the figure was 97.7%. Consider `CCCCCCCCCCCCCCCCCCCC(=O)NCCc1c[nH]c2ccc(OC(=O)NOCCOCCOCCOCCOCCOCCOCCOCCOCCOCCOCCOCCOCCOCCOCCOCCOCCOCCOCCOCCOCCOCCOC)cc12`, for which the growth is 29.8%. Regarding `CC(=O)NCC1=C(C)C=C2C(=O)[C@](C)(O)C3(CC3)C(C)=C21`, the growth is -53% (active).

On to `Cc1cccc2cc(-c3cc(-c4ccccc4)nc(=S)[nH]3)c(Cl)nc12`, for which the growth was 99.5%. With `CO[C@H]1CSS[C@@H]1Cn1nc(-c2ccc(Oc3ccccc3)cc2)c2c(N)ncnc21` the figure was 50.2%. On to `CNC(=O)c1cc(-c2ccc(NC(=O)Nc3ccc(C)cc3)cc2)nc2cccnc12`, for which the growth is 108%.

With `O=C(Cn1cc(CSc2nnc3oc4ccccc4n23)nn1)Nc1cccc(Cl)c1`, the growth is 63.4%. For `O=C(Nc1cc(Cl)cc(Cl)c1)Nc1cc(Cl)cc(Cl)c1`, the growth was 10.8%. With `C=CC(=O)Nc1ccc(C(=O)/C=C/c2ccc(N(C)CCF)cc2)c(O)c1` the figure was 19.8%. With `CC(=C(c1ccc(OCCN2CCCCCC2)cc1)c1ccc(OCCN2CCCCCC2)cc1)c1ccc(Cl)cc1`, the growth is -96.3% (active). With `Cc1ccc(C(C)C)cc1NC(=O)c1ccccc1O` the figure was 24.6%; with `C=CC(=O)Nc1nc(-c2cccc(NS(=O)(=O)c3cccc4c(N(C)C)cccc34)c2)cs1`, 7.55% (active); with `CC(C)NC(=O)c1cc(-c2ccc(NC(=O)Nc3ccc(N4CCN(C)CC4)c(C(F)(F)F)c3)cc2)nc2cccnc12`, -87.8% (active). With `COc1ccc2[nH]c(=O)c(CSc3nccc(-c4ccc(Cl)cc4)n3)cc2c1` the figure was 36.3%. As for `O=C1Nc2cc(Cl)ccc2/C1=C/c1ccc(OCc2ccc(Br)cc2F)cc1`, the growth is -53.8% (active).

For the compound `O=C(N/N=C/c1ccc(B(O)O)o1)c1[nH]c2ccc(Br)cc2c1-c1ccccc1`, the growth is 56.1%. For `CCCS(=O)(=O)c1oc(-c2ccc(F)cc2)nc1S(=O)(=O)c1ccc(F)cc1`, the growth was -90.7% (active).
